IL1B cytotox: toxic to HUVEC cells under IL-1B stimulation; HUVEC cell count loss, Hoechst imaging, IL-1B stimulated; cell count reduction, % at 2 µM; actives 0.41% (n = 94,000);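 active = cell count reduction more than 3 SD above the screen-wide mean, cut at about 70% in these data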;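 note: normalized per plate to untreated control cells as the no-loss baseline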
NFkB transloc inh: blocks IL-1B driven NFkB nuclear translocation in HUVEC cells; HUVEC IL-1B NFkB p65 nuclear translocation imaging; AID 796; actives 0.43% (n = 94,000); inhibition, % at 2 µM;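 active = inhibition above about 30% together with a positive call from visual inspection of the well image, limit read from the data; inconclusive = inhibition above a set limit but visual check negative; inactive = inhibition not above a set limit, visual check negative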;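 note: nuclear over cytoplasmic p65 intensity ratio measured by imaging; 0% = IL-1B stimulated DMSO wells and 100% = unstimulated DMSO wells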
NFkB transloc pot: enhances IL-1B driven NFkB nuclear translocation. HUVEC IL-1B NFkB p65 nuclear translocation imaging. activation, % at 2 µM. actives 0.3% (n = 94,000). AID 819;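 active = activation above 40%, about the mean plus 3 SD, also judged a hit on visual image review; inconclusive = activation above 40% but not a hit on visual review; inactive = activation not above 40% and no visual hit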;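 note: percent activation is computed from the nuclear over cytoplasmic p65 intensity ratio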
Cav32 inh: inhibitors of human Cav3.2 T-type calcium channel | actives 4% (n = 100,000) | O95180 | B-score at 10 µM | Cav3.2-expressing cells, Fluo-4 calcium fluorescence FDSS; hits give low values;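 active = single-dose well whose peak fluorescence ratio is a statistical outlier from its plate by either plate-standardised score or position-corrected B-score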
Numbers without * were called inactive; ? = inconclusive; nt = no result shown. In the library only some 4.4% were active in any assay of this set; here they are far more common.

SMILES	IL1B cytotox	NFkB transloc inh	NFkB transloc pot	Cav32 inh
CCCC[C@@H]1CNC(=O)C(=O)N1CC(C)(C)C	nt	nt	nt	-1.5
O=C(Cn1c(=O)n(-c2ccccc2)c(=O)n1CC(=O)N1CCCCC1)N1CCCCC1	3	-6	6	0.62
COc1ccc(-c2nn(-c3ccccc3)cc2C(=O)Nc2nccs2)cc1	4	-6	6	-5.8*
COc1ccc(-c2nnc(SCc3ccccc3F)o2)cc1	15	0	0	-0.3
COc1cc(CCCN2C(N)=NC[C@@H]2Cc2ccc(O)cc2)cc(OC)c1OC	nt	nt	nt	0.048
Cc1[nH]nc2c1C(c1ccc(F)cc1)C(C#N)=C(N)O2 (stereo not drawn)	-12	-20	20	0.043
CC(=O)C1=C(C)NC(SCC(=O)c2ccc(C)cc2)=C(C#N)C1c1ccco1 (stereo not drawn)	18	6	-6	-5*
O=C(NCc1ccco1)c1ccccc1NS(=O)(=O)c1cccs1	-11	0	0	0.18
CNC(=O)c1sc(N2N=C3/C(=C/c4ccccc4)CCCC3C2c2ccccc2)nc1C (stereo not drawn)	-9	-13	7	-4.4*
Cc1onc(-c2ccccc2Cl)c1C(=O)Nc1cccc(-c2cn3cccnc3n2)c1	85*	94*	-94	-0.34
CCOCCCNS(=O)(=O)c1ccc(-n2cnnn2)c(OC)c1	7	-13	13	1.3
COc1cc2c(cc1NC(=O)CSc1nnc(Cc3cccs3)n1Cc1ccco1)oc1ccccc12	-21	-11	5	-3.1
Cc1cccc(C)c1NC(=O)C(=O)NCCOc1ccc(Cl)cc1	3	-4	4	-3.6*
Cc1nn(Cc2ccc(Cl)cc2)c(C)c1NC(=O)CSc1nc2c(c(C(F)(F)F)n1)CCc1ccccc1-2	17	1	-1	-3.9*
N#CC1=C(N)SC(C(=O)c2ccccc2)C1c1cccs1 (stereo not drawn)	-2	-14	14	-2.7
N#Cc1c(C(F)(F)F)cc(-c2ccccc2Cl)[nH]c1=O	nt	nt	nt	-2.6*
O=C(NCCNC(=O)C(F)(F)F)c1ccncc1	nt	nt	nt	-0.55
Cc1cc(C(=O)Cn2nnc3ccccc3c2=O)c(C)n1-c1ccccc1F	1	-7	7	-7*
CC(C)(C)n1nnnc1C(c1cccc(C#N)c1)N1CCC(Cc2ccccc2)CC1 (stereo not drawn)	-23	9	-9	-4.8*
CCOc1cc(C(=S)N2CCCCC2)ccc1OS(=O)(=O)c1ccc(Br)cc1	-41	-10	9	-4.9*
COc1ccc(S(=O)(=O)N2CCC(C(=O)Nc3ccc4c(c3)OCCO4)CC2)cc1OC	-13	-4	4	-0.19
O=C(CSCc1cnn(-c2ccccc2)c1-n1cccc1)N1CCN(Cc2ccccc2)CC1	4	-26	26	-4.2
COc1cccc(OC)c1C(=O)NC(=S)N1CCN(c2ccc(C(F)(F)F)cc2[N+](=O)[O-])CC1	-28	-11	11	-5.5*
CCN(CC)S(=O)(=O)c1ccc(C(=O)NCc2n[nH]c(=S)n2Cc2ccccc2)cc1	-1	-7	7	-4.1*
Cn1cnnc1SC(C(=O)Nc1cc(Cl)cc(Cl)c1)c1ccccc1 (stereo not drawn)	-9	17	-17	-0.48
SMILES	IL1B cytotox	NFkB transloc inh	NFkB transloc pot	Cav32 inh
Brc1ccc(-c2noc3c2-c2nc(C4CCCCC4)sc2CC3)cc1	nt	nt	nt	-0.17
CCC(C)(C)NC(=O)C(c1ccncc1)N(Cc1ccc(C)cc1)C(=O)c1csnn1 (stereo not drawn)	90*	-12	12	0.67
O=C(O)c1ccc(NC(CSCc2cccc(F)c2)C(=O)O)c([N+](=O)[O-])c1 (stereo not drawn)	-7	5	-5	0.71
O=C(CSc1nnc2sc3ccccc3n12)NCc1ccc2c(c1)OCO2	nt	nt	nt	-0.59
CCOC(=O)C1C(=O)CC(C)(O)C(C(=O)OCC)C1c1ccc(N(CC)CC)cc1 (stereo not drawn)	-17	-13	13	-0.87
CC(C)(C)NC(=O)C(c1ccsc1)N(CCc1ccccc1)C(=O)Cn1nnc2ccccc21 (stereo not drawn)	-1	58*	-58	-0.067
COc1ccc(-c2csc(N(CCc3ccc(OC)c(OC)c3)C(=O)COc3ccccc3)n2)cc1	-3	-5	5	-2.8
CCCCCCCC(=O)NNC(=O)CCC(=O)O	-4	7	-7	nt
CCOC(=O)N1CCN(S(=O)(=O)c2ccc(C)cc2)C1c1ccc(OC)cc1 (stereo not drawn)	4	-25	25	nt
O=C(CN(C(=O)c1ccccc1Cl)C1CCCCC1)Nc1ccc(Cl)c([N+](=O)[O-])c1	7	12	-12	-9.9*
CC(C)CC(NC(=O)C(Cc1ccc(OCc2ccccc2)cc1)NC(=O)OC(C)(C)C)C(N)=O (stereo not drawn)	-32	1	-1	-4.8*
O=C(Nc1ccc2snnc2c1)Nc1cccc2ccccc12	87*	28	-28	-0.81
O=[N+]([O-])c1ccc(OC/C=C2\Oc3ccc([N+](=O)[O-])cc3C2N2CCOCC2)cc1 (stereo not drawn)	-3	8	-9	-2.2
COc1ccc(-c2nc(N)nc(C)c2Oc2ccccc2Br)c(O)c1	4	2	-3	-0.27
CCOc1ccc(NC(=O)c2c(N)n(C)c(=O)[nH]c2=O)cc1	nt	nt	nt	0.052
Cc1cccc(Nc2nnc(-c3ccc(C(=O)N4C[C@H]5C[C@H](C4)c4cccc(=O)n4C5)cc3)c3ccccc23)c1	-6	-1	1	-0.93
O=C(CCCCn1c(=O)[nH]c2ccsc2c1=O)NCc1cccnc1	-24	6	-6	0.81
CCCCC(CC)C(=O)NCc1ccccc1OC (stereo not drawn)	-9	-101	101*	0.34
CCOC(=O)c1cc(-c2ccccc2)sc1NC(=O)CN1C(=O)NC(CC)(c2ccccc2)C1=O (stereo not drawn)	-10	-10	10	-2
COc1cc(C(=O)OCC(=O)NCc2ccco2)cc(OC)c1OC	-27	14	-14	0.28
CCCCN(CCCC)C(=O)CSc1nnc2n(C)c(=O)c3c4c(sc3n12)CCCC4	-25	-22	22	-3.7
O=C(NCc1ccco1)c1cc2sccc2n1Cc1ccccc1	-10	-32	32	-5.6*
CCCN1CCN(CCCNC(=O)CCNC(=O)Cn2ccc3ccccc3c2=O)CC1	12	9	-9	0.31
Cc1cccc(Oc2nc(-c3ccccc3)cc(C)c2S(C)(=O)=O)c1C	-28	-2	2	-3.9*
Cn1c(N)c(C(=O)COC(=O)CCCc2c[nH]c3ccccc23)c(=O)n(C)c1=O	-7	2	-2	-0.094
SMILES	IL1B cytotox	NFkB transloc inh	NFkB transloc pot	Cav32 inh
O=C(CSc1nnnn1C1CCCCC1)NCCc1ccccc1	-11	0	0	1.6
O=C1OC(c2ccccc2)/C(=C(/O)c2ccc(Cl)cc2)C1=O (stereo not drawn)	10	38*	-38	-0.98
COc1cc(C2C(C(=O)c3ccco3)=C(O)C(=O)N2CCc2ccccc2)ccc1O (stereo not drawn)	nt	nt	nt	0.42
Cc1cccc(NC(=O)c2cc3n(n2)C(C(F)(F)F)CC(c2ccc4c(c2)OCO4)N3)c1 (stereo not drawn)	-6	13	-13	-7.3*
CCOc1ccc(S(=O)(=O)Nc2ccc(F)cc2)c(C)c1C	-10	-4	4	-4.7*
O=C(NCC1CCCC(CNC(=O)N2CCc3ccccc32)C1)N1CCc2ccccc21 (stereo not drawn)	-5	9	-9	-5*
CCOC(=O)c1c(-c2cccc([N+](=O)[O-])c2)csc1NC(=O)CCCOc1ccccc1OC	nt	nt	nt	-4.8*
COC(=O)C(C)N(C(=O)c1ccc(Cl)cc1)c1c(C)cccc1C (stereo not drawn)	7	-21	21	-6.6*
COc1cccc(NC(=O)C2CCN(Cc3cnn(-c4ccccc4)c3-n3cccc3)CC2)c1	3	20	-20	-10*
